# From PubChem BioAssay AID2014 (Sanford-Burnham Center for Chemical Genomics, 2009)
# Screen size: about 290,000 compounds; about 3,000 (1%) were called active. No rule for the calls is given here. The sample as a whole holds a higher share of actives than the screen did.
# Molecular target: Polyadenylate-binding protein 1 (Homo sapiens) (UniProt P11940)
# Assay: PABP poly(A) RNA binding inhibitors, primary screen, biochemical, fluorescence polarization, uHTS (AID 2014);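 also: calls also rest on retests at 20 µM and on dose response follow-up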
# Conditions: stronger effect = higher value
# Chain of Polyadenylate-binding protein 1 (Homo sapiens) (P11940 whole entry, looked up): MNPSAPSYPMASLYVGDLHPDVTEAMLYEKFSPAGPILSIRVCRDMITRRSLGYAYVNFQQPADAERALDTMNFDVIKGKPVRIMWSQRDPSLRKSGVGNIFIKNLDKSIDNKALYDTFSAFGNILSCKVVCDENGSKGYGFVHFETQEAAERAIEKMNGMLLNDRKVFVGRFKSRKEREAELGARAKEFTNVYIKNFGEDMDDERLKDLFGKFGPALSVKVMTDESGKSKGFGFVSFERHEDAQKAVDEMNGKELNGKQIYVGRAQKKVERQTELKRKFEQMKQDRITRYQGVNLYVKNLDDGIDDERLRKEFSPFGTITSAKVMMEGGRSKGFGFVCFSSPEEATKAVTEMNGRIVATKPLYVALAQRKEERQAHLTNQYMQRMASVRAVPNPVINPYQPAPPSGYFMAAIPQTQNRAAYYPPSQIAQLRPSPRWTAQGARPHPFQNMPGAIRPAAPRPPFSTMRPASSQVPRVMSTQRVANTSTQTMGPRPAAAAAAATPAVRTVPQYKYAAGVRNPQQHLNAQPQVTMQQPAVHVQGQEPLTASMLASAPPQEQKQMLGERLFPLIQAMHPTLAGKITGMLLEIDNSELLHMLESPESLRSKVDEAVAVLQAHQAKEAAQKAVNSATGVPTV
SMILES,inhibition (at 35 µM),"inhibition (confirmation repeats, at 20 µM) [%]"
COc1ccc(CCNC(=O)c2ccccc2OCc2ccccc2)cc1,-3.4% (inactive),–
O=C(OCc1cc(Cl)ccc1OC(F)F)c1cccnc1,16.1% (active),81.2
CCC(CC)C(=O)N1CCN(c2cccc(C)c2C)CC1,-1.2% (inactive),–
CCOc1ccc(NC(=O)c2cccc3c2C(=O)N(CC2CCCO2)C3)cc1 (stereo not given),-7.6% (inactive),–
COc1ccccc1N(CC(=O)NC1CCCC1)C(=O)C1(C)CC(=O)N=C2C=CC(C)=CN21 (stereo not given),4.1% (inactive),–
CCOc1ccc(N=Cc2c(O)n(-c3cccc(C)n3)c(=O)c3ccccc23)cc1,-1.3% (inactive),–
CN1/C(=C\C=C2\N=C(c3ccc(F)cc3)OC2=O)C(C)(C)c2ccccc21,120% (active),105
Cc1cc(=O)[nH]c(SCc2cc(Cl)ccc2OC(F)F)n1,0.2% (inactive),–
O=C(CCN1C(=O)[C@@H]2Cc3ccccc3CN2C1=O)NCCc1ccccc1,58.8% (active),–
COc1ccc(C2NC(=O)c3ccccc3N2)cc1 (stereo not given),15.7% (inactive),–
O=C(CCS(=O)(=O)Cc1ccccc1)Nc1ccc2c(c1)OCCO2,72% (active),88.6
Cc1cccc(NC(=O)CCn2c(=O)oc3ccccc32)c1,1% (inactive),–
COc1ccc(CC(NC(C)=O)C(=O)NC2CCN(C(=O)c3ccc(Cl)cc3)CC2)cc1 (stereo not given),3.2% (inactive),–
CCOc1ccc(-n2cnnn2)cc1S(=O)(=O)N1CCC(C)CC1C (stereo not given),74.4% (active),87.6
CC1(C)CC(=O)C=C(Nc2ccccc2)C1,2.3% (inactive),–
Cc1ccc(Cc2cnc(N)s2)o1,47.2% (active),56.6
CCSc1nc(O)c(C(c2cccc(OC)c2)c2c(O)nc(SCC)[nH]c2=O)c(=O)[nH]1,8.4% (inactive),–
Cc1cc(C)nc(N/N=C/c2ccncc2)n1,2% (inactive),–
Cc1cccc(OCC(O)Cn2c(N3CCCCC3)nc3c2c(=O)[nH]c(=O)n3C)c1 (stereo not given),-7.3% (inactive),–
Cc1cccc(N2CCN(C(=O)/C=C/c3ccco3)CC2)c1C,-10.7% (active),96.7
O=C(OCC1O[C@@H](OC(=O)c2cc(O)c(O)c(O)c2)[C@@H](OC(=O)c2cc(O)c(O)c(O)c2)[C@@H](OC(=O)c2cc(O)c(O)c(O)c2)[C@@H]1OC(=O)c1cc(O)c(O)c(O)c1)c1cc(O)c(O)c(O)c1 (stereo not given in full),88.2% (active),–
O=C(COC(=O)C12CC3CC(CC(C3)C1)C2)NCc1ccco1,26% (active),62.4
O=C(O)c1ccc2c(=O)n3c(nc2c1)/C(=C/c1ccc(OC(F)F)cc1OC(F)F)CC3,5.3% (inactive),–
CC(=O)c1ccc(S(=O)(=O)Nc2ccc(C(=O)NCC(c3ccccc3)N(C)C)cc2)cc1 (stereo not given),12.7% (inactive),–

SMILES,inhibition (at 35 µM),"inhibition (confirmation repeats, at 20 µM) [%]"
Cc1cc(C)c2c(-c3ccc(F)cc3)c(C#N)c(=O)n(C)c2n1,-5.1% (inactive),–
CCC(C)Cn1c(O)cc2nn(-c3nc4ccccc4s3)c(=O)c-2c1C (stereo not given),68.7% (active),–
CCc1ccc(N2CC(C(=O)N3CCCCCC3)CC2=O)cc1 (stereo not given),-12.2% (inactive),–
C[C@H]1[C@H]2c3nc4ccccc4n3C[C@H]1ON2C1CCCCC1,-0.1% (inactive),–
CN1/C(=C\C(=O)c2oc3ccccc3c2N)C(C)(C)c2ccccc21,15.4% (inactive),–
CC1(OC(=O)CCc2ccccc2)C(=O)C=C2C=C(c3ccc(C#N)cc3)N(CCc3ccccn3)C=C2C1=O (stereo not given),26.9% (inactive),–
COc1ccc(Nc2ccc([N+](=O)[O-])cn2)cn1,39.7% (active),54
O=C(Nc1ncc2c(n1)CC(c1ccco1)CC2=O)c1ccc(Cl)cc1 (stereo not given),65.9% (active),–
CN(C)c1ccc(S(=O)(=O)NCC(=O)NCC2CCCCC2)cc1[N+](=O)[O-],13.4% (inactive),–
CCOc1cc(C2/C(=C(/O)c3ccc(S(=O)(=O)N4CCCCC4)cc3)C(=O)C(=O)N2CCOC)ccc1O (stereo not given),1.6% (inactive),–
C=CCn1c(SCc2ccccc2)nc2c1c(=O)[nH]c(=O)n2C,-1.9% (inactive),–
Cc1cc(C)c(C#N)c(SCc2[nH]nc3c2C(c2ccccc2)C(C#N)=C(N)O3)n1 (stereo not given),-7.3% (inactive),–
O=C1CCCC(O)=C1N=Nc1ccc2ncsc2c1,-16.7% (active),53.4
Cc1c(CCC(=O)O)c(=O)oc2cc3occ(-c4ccccc4)c3cc12,32.6% (inactive),–
COc1ccc(C(=O)NCCNc2ccc([N+](=O)[O-])cn2)cc1,-2.9% (inactive),–
Cc1cccc(C(=O)NNC(=O)CSc2nnc(C(C)C)n2C)c1,0.1% (inactive),–
COc1ccc(-c2cc(C(=O)N3CCN(Cc4ccc5c(c4)OCO5)CC3)on2)cc1OC,6.7% (inactive),–
Cc1cccc2[nH]c(CN(C)C(=O)C3CCC(=O)N(CCc4ccccc4)C3)nc12 (stereo not given),-4.2% (inactive),–
CN=C1S/C(=C\c2ccc(Sc3ccc(Cl)cc3)o2)C(=O)N1C,-5.7% (inactive),–
CCCCC(=O)Nc1ccc2c(c1)OCCO2,-6.8% (inactive),–
COc1ccc(C(O)(C2CCCCC2)C(CN2CCCC2)c2ccccc2)cc1 (stereo not given),12.9% (inactive),–
Fc1ccccc1N=C1Nc2cccc3cccc1c23,-10.8% (inactive),–
COc1cc(CC(=O)NCc2cccs2)cc(OC)c1OC,-5.2% (inactive),–
CSc1ncc(C(=O)NCCCc2ccccc2)c(C)n1,-4.6% (inactive),–

SMILES,inhibition (at 35 µM),"inhibition (confirmation repeats, at 20 µM) [%]"
COCCN1C=C2C(=O)C(C)(OC(=O)C3CCCC3)C(=O)C=C2C=C1c1ccsc1 (stereo not given),61% (active),–
COCCN1C(=O)N(c2ccc(Cl)cc2)C(=O)C1CC(=O)Nc1cc(OC)cc(OC)c1 (stereo not given),-6.1% (inactive),–
Cc1ccc2c(cnn2C(=O)CCC(=O)NC2CCCC2)c1,-2.1% (inactive),–
CCCCOC(=O)c1[nH]c(C)c(C(=O)OC)c1C,-3.8% (inactive),–
CC(C)(C)C1CCC(C(=O)NCC(c2cccs2)N2CCOCC2)CC1 (stereo not given),15.6% (inactive),–
O=C(c1cccs1)N(C(=O)c1cccs1)c1ccccn1,0.2% (inactive),–
Cc1cccc(NS(=O)(=O)c2cc(Cl)ccc2Cl)n1,-4.9% (inactive),–
O=c1[nH]c(SCc2ccccc2)nnc1-c1ccccc1,62.5% (inactive),-3.1
COc1ccc(/C=N/OCc2ccccc2C#N)c(OC)c1,12.1% (inactive),–
O=C(CCS(=O)(=O)c1ccc(Br)cc1)NCCc1ccc(Cl)cc1,19.8% (inactive),10.6
CCNc1c(NS(=O)(=O)c2ccc(C3CCCCC3)cc2)c(=O)oc2ccccc12,2.8% (inactive),–
C=CCNc1nnc(C)c2ccccc12,-0.7% (inactive),–
COc1ccc(Cc2nnc(NC(=O)c3ccc(OC)cc3OC)s2)cc1,-6% (inactive),–
Cn1c(=O)n(Cc2ccco2)c(=N)c2c3c(sc21)CCCC3,8.4% (inactive),–
C[N+](C)(C)CCNC(=O)c1cc[n+](Cc2ccccc2)c(/C=N/O)c1,54.2% (active),73.1
CCN(CC)c1ccc(/C=N/NC(=O)c2cnccn2)c(O)c1,-7.1% (inactive),–
CCCCC1=CC2=CC(=O)C(C)(OC(=O)CC)C(=O)C2=CN1CCCOC(C)C (stereo not given),34.8% (active),51.1
O=C(NCc1cccc(CNC(=O)Nc2cccc(O)c2)c1)Nc1cccc(O)c1,3.3% (inactive),–
CC1(C)Oc2ccc3ccc(=O)oc3c2/C(=C/NCCO)C1=O,51.8% (active),–
COc1ccccc1N(CC(=O)Nc1ccccc1C(=O)N1CCCC1)S(C)(=O)=O,0.7% (inactive),–
Cc1ccc(N2NC(=O)/C(=C/C=C/c3ccco3)C2=O)cc1C,12.2% (inactive),–
Cc1ccc(C2SCC(=O)N2c2ccccc2)cc1 (stereo not given),-0.7% (inactive),–
Cc1ccc(N2C(=O)C3C4C=CC(CC4)C3C2=O)cc1Cl (stereo not given),0.6% (inactive),–
S=C(NCc1cccs1)Nc1ccc(Cl)cc1,-4.3% (inactive),–

SMILES,inhibition (at 35 µM),"inhibition (confirmation repeats, at 20 µM) [%]"
Cc1ccnc(N2C(=O)c3ccc([N+](=O)[O-])cc3C2=O)c1,47.5% (inactive),–
COc1ccc(S(=O)(=O)c2c[nH]c(=S)[nH]c2=O)cc1Cl,26% (inactive),–
C/C(=N\NC(=O)CC(C)C)c1c(C(F)(F)F)[nH]n(-c2nc3ccccc3s2)c1=O,-1.1% (inactive),–
Cc1cccc(N2CCN(C(C)C(=O)N3CCc4ccccc43)CC2)c1C (stereo not given),-1.2% (inactive),–
Cc1nc2nc(SCC(=O)NCc3ccco3)nn2c(C)c1Cc1ccccc1,10.6% (inactive),–
COCCCNc1nc2c(-c3cccc(C)c3)nnn2c2ccc(Cl)cc12,3.2% (inactive),–
CC1(C)CC(=O)NC=C(c2ccccc2)C1,-9.5% (inactive),–
Cn1ncc(Br)c1C(=O)NC1CCCC1,2.8% (inactive),–
CCOC(=O)CC1COCCN1C(=O)c1cc(COc2ccc(F)c(F)c2)on1 (stereo not given),1.8% (inactive),–
Cc1cc(C(=O)CSc2nc(N)cc(=O)[nH]2)c(C)n1Cc1ccco1,10.5% (inactive),–
O=C1CCCC(O)=C1N=Nc1ccc(S(=O)(=O)N2CCOCC2)cc1,14.4% (inactive),–
COc1ccc(OC)c(-n2c(-c3ccn[nH]3)n[nH]c2=S)c1,-4.8% (inactive),–
Cc1ccc(S(=O)(=O)NC(=O)c2cccc(C)c2)cc1,4.3% (inactive),–
CCOC(OCC)c1ccc(/C=C\c2nccc(N)n2)cc1,-16.6% (inactive),–
COc1ccc(-c2oc3ncnc(NCCCO)c3c2-c2ccc(OC)cc2)cc1,7.6% (inactive),–
O=C(Nc1cccnc1Cl)c1cc(-c2ccccc2O)on1,-6.2% (inactive),–
CCOC(=O)C1=C(CCc2ccccc2)NC(=O)NC1c1ccc2ccccc2c1 (stereo not given),-1% (inactive),–
c1coc(-c2nc3nc4ccccc4n3nc2-c2ccco2)c1,63.7% (active),–
COc1ccc(C(=O)Nc2ccnn2C2CCN(Cc3ccncc3)CC2)cc1,-4.2% (inactive),–
O=C(CCN1CCCO1)N1CCCC(N2CCN(c3cccc(C(F)(F)F)c3)CC2)C1 (stereo not given),-17.5% (inactive),–
O=C(CCCN1CCc2[nH]c3ccc(F)cc3c2C1)c1ccc(F)cc1,-1.4% (inactive),–
COc1cc(/C=C(\C#N)C(=O)Nc2ccc3ccccc3c2)c([N+](=O)[O-])cc1OC,-2.3% (active),70.5
O=C(COC(=O)CCC(=O)c1cccs1)NCc1ccco1,35.9% (inactive),32.9
